Measurements published in PMC10668032, “Altered binding affinity of SIX1-Q177R correlates with enhanced WNT5A and WNT pathway effector expression in Wilms tumor”.
Whole data set: some 33,000 sequences, median “e-score” near -0.05, cut for the highest 2% near 0.38. The full list was thinned out, with the highest values kept by preference.

molecular target: T1, SIX1-Q177R homeodomain (human, UniProt Q15475 108-198, Q177R); test: universal protein binding microarray; Universal all-10-mer PBM (8x60K, AMADID 030236), 300 nM GST-tagged protein, Alexa Fluor 488 anti-GST; buffer, salt, pH and temperature not stated (as in Berger); high values mean tight binding; details: protein: ivt; tags: N-terminal GST; dsDNA, one strand shown
T1 sequence: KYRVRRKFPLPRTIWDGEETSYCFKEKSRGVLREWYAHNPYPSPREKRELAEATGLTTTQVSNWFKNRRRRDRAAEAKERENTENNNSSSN
Method in brief: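 After in vitro transcription/translation, GST-tagged homeodomains were quantified against a recombinant GST standard curve by anti-GST western blot. They were then placed in duplicate at 300 nM final concentration on universal 'all 10-mer' protein binding microarrays of 8×60K format.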

Row | Sequence | binding signal [E-score]
1 | CCTCCTAA | 0.197 ± 0.00216
2 | AGTGTTAC | 0.387 ± 0.0129
3 | GTACACAC | 0.355 ± 0.0185
4 | ACACCGCG | 0.4808 ± 0.00187
5 | CACCAATA | 0.276 ± 0.0342
6 | AAGTGTAA | 0.4 ± 0.0567
7 | ACACCGGT | 0.481 ± 0.00684
8 | TGCGTACA | 0.18 ± 0.00951
9 | TGTAGACA | 0.2571 ± 0.000438
10 | ACCAAGTG | 0.208 ± 0.0393
11 | ACTCCGGC | 0.233 ± 0.0256
12 | GAGGGATC | 0.213 ± 0.0344
13 | ACGGTGCT | 0.179 ± 0.0133
14 | CGGTGTCA | 0.4918 ± 0.00175
15 | CTTGCACC | 0.166 ± 0.00933
16 | AAGACACC | 0.4713 ± 0.00312
17 | CGCATTAC | 0.204 ± 0.0114
18 | GTGTTGGA | 0.414 ± 0.0127
19 | GGGTCAGA | 0.196 ± 0.0143
20 | CCCGCGTA | 0.154 ± 0.0151
21 | AGTACCCG | 0.154 ± 0.00938
22 | ACCCTGGA | 0.168 ± 0.028
23 | GGCACACA | 0.179 ± 0.0131
24 | CTAGTATC | 0.161 ± 0.0474
25 | AGAGCGTG | 0.189 ± 0.00653
26 | CCCCCAAC | 0.17 ± 0.0237
27 | GTGTTTGA | 0.35 ± 0.00533

Row | Sequence | binding signal [E-score]
28 | ATGTCGGG | 0.199 ± 0.029
29 | CACCTACC | 0.2673 ± 0.000516
30 | GTGGGGTA | 0.278 ± 0.0225
31 | CCCCTCAA | 0.161 ± 0.0276
32 | ACGCGGGC | 0.164 ± 0.0117
33 | ACACTCAA | 0.39 ± 0.0152
34 | GTTCTACA | 0.239 ± 0.00598
35 | ACTCCAAG | 0.2 ± 0.00662
36 | ACACGGTG | 0.438 ± 0.00996
37 | AAGGAGTA | 0.158 ± 0.0662
38 | AGGCACAC | 0.203 ± 0.0019
39 | CGAGACAC | 0.389 ± 0.0103
40 | AGACCCCT | 0.155 ± 0.0162
41 | CTAGGGTA | 0.236 ± 0.0217
42 | CACTCGAC | 0.211 ± 0.00795
43 | CACTAGTC | 0.208 ± 0.0318
44 | ACCCCGAA | 0.228 ± 0.0524
45 | CCCCAAGA | 0.156 ± 0.0279
46 | AAGTGTGG | 0.169 ± 0.00659
47 | CCTTGACA | 0.253 ± 0.00743
48 | CACCGGTC | 0.21 ± 0.00979
49 | ATCCCCCA | 0.24 ± 0.0099
50 | CACCCCAA | 0.336 ± 0.0263
51 | ACCCCGTG | 0.356 ± 0.0239
52 | AGTGTGGC | 0.193 ± 0.0161
53 | ACCACGTG | 0.194 ± 0.00218
54 | ACACAACC | 0.219 ± 0.0237
